14 compounds from PubChem BioAssay AID1259240 (Keith Lab, Institute of Cancer Science, University of …, 2017) can be followed below.

SMILES strings stand for the structures. Calls of active or inactive are those of the source. No stated cut-off is given here; in the data, active means fold change mostly below about -2 (no sharp cut-off); inactive means mostly above about -1.8.

This assay can be described thus: modulation of TERT promoter-driven luciferase – cell-based, luciferase reporter, human, primary screen (AID 1259240). Conditions: A2780 TERT promoter luciferase reporter, 16 h; at 20 µM, fold versus average of vehicle-only wells.
Take `Cn1c(=O)c2c(SCC(=O)Nc3ccc4c(c3)OCO4)nc(-c3ccco3)nc2n(C)c1=O`: the fold change is 1.03 (inactive).

For `CCOC(=O)c1nn(-c2ccc(C)cc2)c(=O)c2c(NC(=O)c3ccc(C)c([N+](=O)[O-])c3)scc12`, the fold change is 1.24 (inactive).

For the compound `O=c1oc2cc(O)ccc2cc1-c1nnc(Nc2ccccc2)s1`, the compound was called active.

In the case of `COc1ccc(OC(C)c2nc(-c3ccc(OC)cc3)no2)cc1` (centres undefined), the fold change is 1.61 (inactive).

As for `CN1C(=O)/C(=C/c2cn(CC(=O)N3CCCc4ccccc43)c3ccccc23)c2ccccc21`, the fold change was 1.47 (inactive).

Take `Cc1cc(NC(=O)c2cc3c(s2)-c2ccccc2S(=O)(=O)C3)no1`: the fold change was 1.14 (inactive).

Take `CC(CC(=O)N1CCN(c2ccc([N+](=O)[O-])cc2)CC1)CC1=NS(=O)(=O)c2ccccc2N1` (centres undefined): the fold change is -1.48 (inactive).

Regarding `CN(CC(=O)NCC1CCCO1)S(=O)(=O)c1ccc2c(c1)c(=O)n(C)c(=O)n2C` (centres undefined), the fold change is 1.06 (inactive).

For `Cc1nc2c(-c3ccc(F)cc3)c(C)nn2c(C)c1CCC(=O)NC(C)C`, the fold change was -1.28 (inactive).

As for `CN(C(=O)Cn1c(=O)n(CCCS(=O)(=O)C2CCCCC2)c(=O)c2ccccc21)c1ccccc1`, the fold change was -1.1 (inactive).

`COc1cc(OC)cc(-c2cc(N3C(=O)Nc4ccccc4N3O)n[nH]2)c1`: the fold change was -1.25 (inactive).

In the case of `CCOc1ccc(-n2c(C)c(C(C)=O)c3cc(OCC(N)=O)ccc32)cc1`, the fold change was -1.01 (inactive).

With `NC(=O)c1ccccc1NC(=O)c1cc(-c2ccc(Br)s2)nc2ccccc12`, the fold change was -2.57 (active).

With `Cc1nnc(NC(=O)Cn2c(=O)sc3ccccc32)s1`, the fold change is -1.03 (inactive).
